The record followed here is PubChem BioAssay AID2685 (National Center for Advancing Translational Sciences (NCATS), 2010).

Structures are written as SMILES. In all, about 320,000 compounds went through this assay and about 2,100 (0.66%) were called active. About 53% were inconclusive and are not listed. The sample holds actives, similar compounds and a random draw of the others, so the mix is not that of the screen. The call rests on the fitted dose curve; in most records, active means well fitted inhibition curve with a large enough effect in the signal ratio, with a control signal flat (not every such curve was filed as active); inconclusive means small, poorly fitted or top-dose-only effect, or effect the other way, or a change in a side signal; inactive means flat fitted curve, though single readings scatter; the % refers to the signal ratio.
Potency means the concentration at half of the fitted maximal effect.

The nature of this assay: qHTS Assay for Lipid Storage Modulators in Drosophila S3 Cells.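 On cell number change: cells counted by Cell Tracker Red CMTPX staining in the red channel.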 On lipid storage change, negative = inhibition: on the % scale 0 is the no-effect control and ±100 the full control effect. The settings on record: BODIPY lipid droplet fluorescence, 18-24 h, cells fed with added oleic acid; cell number change: measured here: cell count max response; series mostly up to 46.1 µM. In outline: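 Drosophila S3 cells got compounds at several concentrations plus oleic acid (400 uM solution). Laser-scanning cytometry with 488 nm excitation read lipid droplets at 500-530 nm and cells at 575-640 nm. Percent activity was relative to 20 uM Triacsin C.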
For `CN(C(=O)c1ccc(NC(=O)c2ccco2)cc1)c1ccccc1`, the Potency was 8.2 µM (active) and the cell number change worked out at 5.45%.
In the case of `CCN(CC)S(=O)(=O)c1ccc2oc(C(=O)NC3CC3)c(C)c2c1`, the Potency entry is “inactive” and the cell number change turned out to be -10.9%.
For the molecule `COc1ccc(/C(C)=N/NC(=S)NCCc2ccccc2)cc1`, the Potency entry is “inactive”.
Take `COc1cc(OC)cc(C(=O)/C=C2\Sc3ccccc3N2C)c1`: the Potency entry is “inactive” and the cell number change was 2.87%.
The corresponding values for `COc1ccccc1C(=O)Nc1ccc(C(=O)N2CCCCC2)cc1` are “inactive” and -10.6%.
In the same order, the values of `COc1ccc(OC)c(Cc2nnc(CCC(=O)NC3CCCCC3)o2)c1` are “inactive” and -6.11%.
The corresponding values for `CC(Oc1ccc2c3c(c(=O)oc2c1)CCC3)C(=O)NCc1ccccn1` (configuration not stated) are “inactive” and 1.9%.
In the case of `O=C(NCC1CC1)c1ccc2c(c1)S(=O)(=O)c1cc(Cl)ccc1C2=O`, the Potency result was “inactive” and the cell number change came to 7%.
`CS(=O)(=O)NCCCNc1ccc(C(F)(F)F)cc1[N+](=O)[O-]`: the Potency result is “inactive” and the cell number change was 2.05%.
In the same order, the values of `CC(=O)N1CCc2cc(Br)cc(S(=O)(=O)N3CCCCC3)c21` are “inactive” and -26.2%.
In the same order, the values of `Nc1c(Cl)cc(C2=NCCn3nc4cc([N+](=O)[O-])ccc4c32)cc1Cl` are 5.17 µM (active) and 13.3%.
In the same order, the values of `CCOCCCN1CN(S(=O)(=O)c2ccc(Cl)cc2)c2nc3ccccc3nc21` are “inactive” and -11.9%.
As for `COCC(=O)Nc1ccc(OCc2ccccc2)cc1`, the Potency result was “inactive” and the cell number change was 4%.
The corresponding values for `O=C(NCC(c1ccccc1)N1CCCC1)C1CCN(C(=O)Nc2ccccc2)CC1` (configuration not stated) are “inactive” and -22%.
The corresponding values for `CCc1c(C)nc(N)n2c(SCC(=O)NC3CCCCC3)nnc12` are 1.3 µM (active) and 19.2%.
The corresponding values for `CCn1c(C)nnc1SCC(=O)NC1CCCCCC1` are “inactive” and -4.99%.
As for `Nc1nnc(SCc2ccccc2F)s1`, the Potency entry was “inactive” and the cell number change was 16.1%.
The corresponding values for `CCOC(=O)CNC(=O)CSc1nc(Cc2ccccc2)nc2ccccc12` are 7.31 µM (active) and -15.2%.
In the same order, the values of `COc1ccccc1OCC(=O)Nc1cc(NC(=O)COc2ccccc2OC)cc(C(=O)O)c1` are “inactive” and -10.7%.
In the same order, the values of `CCCNc1nc2c(c(=O)n(C)c(=O)n2C)n1CCCc1ccccc1` are “inactive” and -29.8%.
Turning to `O=C(CCC(=O)c1ccc(Cl)cc1)NCc1ccccc1`, the Potency entry was “inactive” and the cell number change was -20.1%.
In the same order, the values of `CC(C)c1ccc2c(c1)[C@H]1OCC[C@H]1[C@@H](c1cccs1)N2` are “inactive” and -7.55%.
`CCn1c(SCc2nc3sc(C(=O)O)c(C)c3c(=O)[nH]2)nc2ccccc21`: the Potency was 20.6 µM (active).
Regarding `c1ccc(-n2nnnc2Oc2cccc3cccnc23)cc1`, the Potency entry was “inactive”.
For the molecule `CCOC(=O)C(NC(=O)NC1CCCCC1)(c1ccccc1)C(F)(F)F` (configuration not stated), the Potency was 7.31 µM (active) and the cell number change is -7.07%.
Turning to `COc1cccc(NC(=O)CCNS(=O)(=O)c2ccc3c(c2)CC(C)N3C(=O)C2CC2)c1` (configuration not stated), the Potency result is “inactive” and the cell number change was 4.78%.
In the same order, the values of `COC(=O)c1ccc(-c2c(-c3ccccc3)ncc3cc(F)ccc23)cc1` are “inactive” and -9.19%.
In the same order, the values of `CC(Sc1nccn1C)C(=O)c1ccc(Br)cc1` (configuration not stated) are 18.4 µM (active) and 8.97%.
The corresponding values for `O=C(CN1C(=O)NC2(CCc3ccccc32)C1=O)c1ccc(Br)cc1` (configuration not stated) are “inactive” and -20.3%.
`Cc1nc(C)c(C(=O)OCC(=O)NCCc2ccc(S(N)(=O)=O)cc2)s1`: the Potency entry is “inactive” and the cell number change is 5.35%.
On to `Cc1cc(C)c(S(=O)(=O)N2CCOC2CNC(=O)C(=O)NCCCN2CCOCC2)c(C)c1` (configuration not stated), for which the Potency result was “inactive” and the cell number change worked out at 8.11%.
In the same order, the values of `Cc1cc(Cl)ccc1NC(=S)NCCc1ccc(Cl)cc1` are 16.4 µM (active) and -20.6%.
In the same order, the values of `Nc1ccc(C(=O)Nc2cccc(NC(=O)c3ccc(N)cc3)c2)cc1` are “inactive” and -20.4%.
In the same order, the values of `N#Cc1ccc(OCC(=O)N/N=C/C2CC=CCC2)cc1` (configuration not stated) are “inactive” and 18.8%.
As for `Cc1[nH]c2ccccc2c1/C=N/NC(=O)c1cc(C(C)C)[nH]n1`, the Potency entry is “inactive” and the cell number change is 17.7%.
In the same order, the values of `Cc1cccc(C)c1NC(=O)CNC(=O)C1CCCN(C(=O)c2ccc(Cl)cc2)C1` (configuration not stated) are “inactive” and 1.48%.
Take `CCC(=O)N(c1ccc(C(=O)O)cc1)c1nc(-c2ccc(OC)cc2)c(C)s1`: the Potency entry is “inactive” and the cell number change was -9.44%.
On to `CCc1cc(C(=O)N2CCN(S(=O)(=O)c3ccc(Cl)cc3)CC2)sc1C`, for which the Potency was 11.6 µM (active) and the cell number change came to 6.97%.
The corresponding values for `C/C(=N\NS(=O)(=O)c1ccc([N+](=O)[O-])cc1)c1c[nH]c2ccccc12` are “inactive” and -0.495%.
The corresponding values for `CCc1c(C)sc(NC(=O)c2cccs2)c1C#N` are “inactive” and -15.6%.
In the same order, the values of `O=C(CN(c1ccc(F)cc1)S(=O)(=O)c1ccccc1)NC1CC2CCC1C2` (configuration not stated) are “inactive” and 10.7%.
As to `CCOc1ccc2ccccc2c1/C=N\NC(=O)c1ccc([N+](=O)[O-])cc1`, the Potency was 6.51 µM (active) and the cell number change is -16.1%.
In the same order, the values of `COc1ccc(OC)c(NC(=O)NCCc2cccc(Cl)c2)c1` are “inactive” and 4.18%.
The corresponding values for `CCOc1ccc(N(CC(=O)Nc2ccc(C)cc2)S(=O)(=O)c2c(C)[nH]c(=O)[nH]c2=O)cc1` are “inactive” and -18.6%.
The corresponding values for `O=C(CSc1nc2ccccc2o1)Nc1nncs1` are 16.4 µM (active) and 24.7%.
Take `CCc1ccc(NC(=O)c2sc3nc4n(c(=O)c3c2C)CCC4)cc1`: the Potency is 2.31 µM (active) and the cell number change was -24%.
The corresponding values for `COc1cccc(CNC(=O)CCCn2ncn3c(cc4occc43)c2=O)c1` are “inactive” and -2.59%.
With `CC(=O)c1ccc(S(=O)(=O)N2CCN(C(=O)c3ccccc3Cc3ccccc3)CC2)cc1`, the Potency result is “inactive”.
Take `CCc1nnc(NC(=O)CCC(=O)NCc2ccc(C)cc2)s1`: the Potency entry is “inactive”.
As for `Cc1ccc(OCc2ccc(C(=O)NCC3CCCO3)cc2)cc1` (configuration not stated), the Potency entry is “inactive” and the cell number change is 13.4%.
The corresponding values for `CCC(C)(C)n1nnnc1C(c1ccc(N(C)C)cc1)N1CCN(C2CCCCC2)CC1` (configuration not stated) are “inactive” and 1.78%.
The corresponding values for `COc1ccc(NS(=O)(=O)c2ccc3c(c2)N(C(C)=O)CC(C)S3)c(OC)c1` (configuration not stated) are “inactive” and 6.52%.
In the same order, the values of `CC(C)(C)NC(=O)NC(=O)COC(=O)Cn1cnc2ccccc2c1=O` are “inactive” and -17.2%.
Regarding `O=C1Nc2ncccc2OC1CCO` (configuration not stated), the Potency was 25.9 µM (active) and the cell number change amounted to -19.3%.
As to `COc1ccc(S(=O)(=O)Oc2ccc(C(=S)N3CCOCC3)cc2OC)cc1`, the Potency result is “inactive” and the cell number change came out at -13.8%.
As for `CC(C(=O)NC1CCCCC1)N1C(=O)C2C3C=CC(C3)C2C1=O` (configuration not stated), the Potency was 1.84 µM (active) and the cell number change is -1.76%.
In the case of `CC(=O)c1cccc(N(CC(=O)NC2CCCCC2)C(=O)CNC(=O)c2cccs2)c1`, the Potency entry was “inactive” and the cell number change was 16.1%.
In the same order, the values of `C/C(=N\NC(=O)CC#N)c1ccc(Oc2ccccc2)cc1` are “inactive” and 6.12%.
In the same order, the values of `COc1ccc(C(=O)NCCNc2nc3ccc(C)cc3cc2C#N)cc1` are 20.6 µM (active) and -23.8%.
As to `CCC(O)C1CCN(C(=O)c2cc(COc3ccc4ncccc4c3)on2)CC1` (configuration not stated), the Potency result was “inactive”.
Regarding `COc1ccccc1NC(=O)C(C)OC(=O)CCCN=C1NS(=O)(=O)c2ccccc21` (configuration not stated), the Potency result is “inactive”.
As for `N#Cc1nc(COc2ccc(Br)cc2)oc1N1CCCCCC1`, the cell number change was 7.38% and the lipid storage change, negative = inhibition is 17.2% [at 9.22 µM] (inactive).
Consider `CC(C)(C)c1ccc(C(=O)NCC(=O)N2CCCCCC2)cc1`, for which the Potency entry was “inactive” and the cell number change was 5.65%.
In the same order, the values of `CCCc1cc(=O)oc2cc(C)cc(OCC(=O)NCc3cccnc3)c12` are “inactive” and -12.5%.
On to `CCN1CCc2nc(NC(=O)c3ccc(S(=O)(=O)N(C)C)cc3)sc2C1`, for which the Potency result is “inactive”.
Regarding `CC(=O)c1cccc(NC(=O)N2CCCCCC2)c1`, the Potency entry was “inactive” and the cell number change was -8.42%.
In the same order, the values of `O=C(CCc1nnc(C2(c3ccc(Cl)cc3)CCC2)o1)NC1CC1` are “inactive” and 6.23%.
In the same order, the values of `CCOc1ccccc1C(=O)Nc1ccc2nc3n(c(=O)c2c1)CCCCC3` are 1.64 µM (active) and -27.2%.
The corresponding values for `CNC(=O)Cn1c(C)cc(=O)c2cccc(C)c21` are “inactive” and 13.3%.
With `CC1(C)CC(=O)CC(C)(C)N1OC(=O)c1ccccn1`, the Potency was 32.6 µM (active).
For `CC(=O)c1cccc(NC(=O)CN(C2CCCCC2)S(C)(=O)=O)c1`, the Potency entry is “inactive”.
Regarding `O=C(/C=C/c1ccccc1[N+](=O)[O-])NCCN1C(=O)S/C(=C\c2ccc(F)cc2)C1=O`, the Potency result was “inactive” and the cell number change is -11.5%.
The corresponding values for `COC(=O)c1ccc(-c2ccc(/C=N/N3C(=O)C4C5C=CC(C6CC56)C4C3=O)o2)cc1` (configuration not stated) are 20.6 µM (active) and 4.78%.
As to `CC(=O)C(Cc1ccccc1)NC(=O)COC(=O)CCN1C(=O)C2CC=CCC2C1=O` (configuration not stated), the Potency entry is “inactive” and the cell number change turned out to be 7.02%.
The corresponding values for `CCOC(=O)C1=C(C)N=c2s/c(=C\c3ccc(OCC(=O)O)c(OC)c3)c(=O)n2C1c1ccc(OC)cc1` (configuration not stated) are “inactive” and 8.11%.
As for `O=C(OCCc1cc2ccccc2c(=O)o1)c1cccc(Br)c1`, the Potency is 0.13 µM (active) and the cell number change was -23.3%.
For `CCc1nc2scc(-c3cccs3)c2c(=O)o1`, the Potency result is “inactive” and the cell number change was 9.87%.
The corresponding values for `CCN(CC)S(=O)(=O)c1ccc(N2CCOCC2)c(NS(=O)(=O)c2ccc(C)c(C)c2)c1` are “inactive” and 16%.
As for `O=C(NNc1nc2c(F)cccc2s1)C1COc2ccccc2O1` (configuration not stated), the Potency entry was “inactive”.
As for `CSc1ccccc1NC(=O)C1=CC(c2cccs2)=NS(=O)(=O)N1C`, the Potency was 4.11 µM (active) and the cell number change is -26.8%.
The corresponding values for `Cc1n[nH]c(C)c1S(=O)(=O)N1CCc2ccccc2C1` are “inactive” and 24.8%.
In the case of `CCOC(=O)N1CCN(S(=O)(=O)c2ccc(Cl)cc2)CC1`, the Potency entry is “inactive” and the cell number change was 24.3%.
The corresponding values for `CCN(CC)CC(=O)N1c2ccccc2Oc2c(c(=O)n(C)c(=O)n2C)C1c1cccc([N+](=O)[O-])c1` (configuration not stated) are “inactive” and 16%.
In the case of `Oc1ccc(-c2nc(-c3ccc(O)c(O)c3)cs2)cc1`, the Potency was 0.0116 µM (active) and the cell number change was -11.8%.
Regarding `CCc1cc(C(=O)OC)c(NC(=O)CN2CCN(C(=O)c3ccco3)CC2)s1`, the Potency result was “inactive” and the cell number change stood at 13.8%.
Turning to `Cc1cc2c(NCc3ccccc3)ncnc2s1`, the Potency result is “inactive” and the cell number change was -12.9%.
The corresponding values for `O=C(Cn1cc[n+](CC(=O)c2ccc(Cl)cc2Cl)c1)c1ccc(Cl)cc1Cl` are “inactive” and -3.27%.
In the same order, the values of `CCOC(=O)CSc1ncnc2c1cnn2-c1ccccc1` are “inactive” and -3.98%.
On to `CC(C(=O)Nc1ccc2nccnc2c1)N1C(=O)C2C3C=CC(C3)C2C1=O` (configuration not stated), for which the Potency entry was “inactive” and the cell number change was found to be 0.122%.
Take `COc1ccc(S(=O)(=O)N2CCC(C(=O)N[C@@H](C)C(=O)NCc3ccc(F)cc3)CC2)cc1`: the Potency entry is “inactive” and the cell number change worked out at 13.5%.
In the same order, the values of `S=C(NCCc1ccccc1)NN=C1CCCCCC1` are “inactive” and -23.7%.
As for `CC(C)[C@H](NC(=O)C1(c2ccccc2)CCN(C(=O)OC(C)(C)C)CC1)C(=O)O`, the Potency result is “inactive” and the cell number change came out at 0.279%.
With `CCOCCn1c(N2CCCC2)nc2c1c(=O)n(C)c(=O)n2C`, the Potency entry was “inactive” and the cell number change was -1.35%.
In the same order, the values of `O=C(O)c1ccc(N2C(=O)CC(N3CCN(c4cccc(Cl)c4)CC3)C2=O)cc1` (configuration not stated) are “inactive” and -9.85%.
